Most compounds without a hit are left out; they make up all but 19% or so of the library.
HT1080 IDH1KD tx: kills HT-1080 cells with IDH1 knockdown; 2% of 360,000 active; AID 686971; HT-1080 IDH1 knockdown viability, ATP luminescence, 48 h; Potency, µM (highest dose often 46.1 µM), most hits filed as cytotoxic
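Luminescent ATP read-out (CellTiter-Glo, 10 min at room temperature) after 48 h compound exposure at 37 °C gave viability of IDH1-knockdown HT-1080 cells. Activity was normalised to DMSO and cell-free wells, then fitted as concentration-response curves.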
HT1080-NT tox: kills 2HG-producing HT-1080-NT fibrosarcoma cells. Potency, µM (titrated, usually from 46.1 µM), most hits filed as cytotoxic. 1.6% of 360,000 active. HT-1080-NT fibrosarcoma viability, CellTiter-Glo ATP luminescence, 48 h. AID 686970;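 note: NT is the 2HG producing partner of a matched IDH1 knockdown line; nearly all actives have a fitted effect of over 55% in size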
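Luminescent CellTiter-Glo readout after 48 hours of compound exposure at 37 degrees C defined viability of HT-1080-NT cells. Activity was normalized to DMSO wells and cell-free media wells; concentration-response curves were fitted and assigned curve classes.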
DT40 TDP1 CPT: DT40-hTDP1 cell growth loss with CPT; Potency, µM (highest dose often 46.2 µM), hits mostly inhibitors; chicken DT40 Tdp1-/-;hTDP1 cells + 20 nM CPT, ATP luminescence, 48 h; 12% of 420,000 active; note: nearly all actives have a fitted effect of over 55% in size
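Chicken DT40 Tdp1-/- cells complemented with human TDP1, 400 cells/well, exposed to compounds plus 20 nM camptothecin for at least 48 h at 37 C; viability read as ATP content by CellTiter-Glo luminescence.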
TDP1 cell noCPT: qHTS for Inhibitors of human tyrosyl-DNA phosphodiesterase 1 (TDP1): qHTS in cells in absence of CPT. DT40 Tdp1-/- hTDP1 cells, no CPT, ATP luminescence, 48 h. Potency, µM (highest dose often 46.2 µM), hits mostly inhibitors. 15% of 420,000 active; note: nearly all actives have a fitted effect of over 55% in size
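Readout: luminescence from CellTiter-Glo after 30 min in the dark at RT. Cells: DT40 Tdp1-/- with stable hTDP1, 400/well. Exposure: compounds alone, ≥48 hr, 37 °C.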
IL-1B inflam inh: blocks inflammasome-driven IL-1 beta release. activity change, % at 57.5 µM. THP-1 LPS/ATP IL-1B secretion, AlphaLISA, 16 h; hits give low values. 4.7% of 360,000 active. AID 743279; in the data active = activity change below about -50%; inconclusive = mostly about -30% to -49%
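THP-1 cells pretreated 1 hr with compounds (up to 57.5 uM final), then stimulated with LPS (250 ng/mL final) plus ATP (1.25 mM final); secreted IL-1B measured by AlphaLISA after 16 hr, decreased signal indicating inhibition.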
Hits are given with their value; i = inactive; ? = inconclusive; nt = no result shown; [ ] = another dose, or the depositor's remark. Unless noted, calls come from the whole dose curve; as a rule, active = well fitted curve in the direction sought with a large enough effect; inconclusive = small, poorly fitted or top-dose-only effect, or another doubt; inactive = no such curve, though single readings can be large; an effect the other way counts as inactive or inconclusive.

SMILES	HT1080 IDH1KD tx	HT1080-NT tox	DT40 TDP1 CPT	TDP1 cell noCPT	IL-1B inflam inh
CN(C)CC/C=C1\c2cc(Cl)ccc2Sc2cc(F)c(F)cc21	i	?	?	23.1µM	i
CCNC(=S)NNC(=O)c1ccc(OC(F)F)cc1	i	i	i	i	i
CCS(=O)(=O)c1ccc(O)c(NC(=O)Nc2ccccc2)c1	i	i	i	i	i
CCCCCCCCCCCCCCCC[n+]1ccc(CC(O)c2c(C)[nH]c3ccccc23)c2ccccc21 (stereo not given)	nt	nt	1.58µM	1.26µM	nt
CCN(CC)S(=O)(=O)c1ccc2c(c1)N(CC(=O)Nc1ccc(C)cc1C)C(=O)C1CCCN21 (stereo not given)	nt	nt	i	?	nt
CCN1CCOC(=O)C1CC(=O)Nc1ccccc1C(F)(F)F (stereo not given)	nt	nt	3.3µM	3.7µM	nt
Clc1ccc(CN2C3=NCCN3c3ccccc32)cc1Cl	?	?	?	16µM	nt
COCCNC(=O)Cc1c(C)c2cc3c(cc2oc1=O)OC(C)(C)CC3	i	i	?	?	i
CC(C)Oc1ccc(C(=O)NCCc2csc(-c3cccc(F)c3)n2)cc1	nt	nt	i	i	nt
CCOC(=O)N1CCC(N2C(=O)c3ccccc3C2Nc2ccc(S(=O)(=O)N(CC)CC)cc2)CC1 (stereo not given)	i	i	?	?	i
Cc1cc(NC(=O)CS(=O)c2cn(Cc3cccc(Cl)c3)c3ccccc23)no1 (stereo not given)	?	i	20.6µM	16.4µM	i
COCCn1c(=O)c(-c2ccc(Cl)cc2)nc2cnc(Oc3ccccc3)nc21	nt	nt	i	i	nt
S=C(Nc1ccc(Cl)cc1)c1nc2ccccc2s1	i	?	?	15µM	i
COC(=O)c1ccc(CC(=O)c2ccc(O)cc2O)o1	i	i	?	?	i
COc1ccccc1-c1ccnc(-n2ncc(C(=O)NCc3cccc(C)n3)c2C)n1	nt	nt	i[9.04 µM]	i	nt
O=C(O)CCCn1cc(NC(=O)c2cc(F)c(F)cc2Cl)cn1	i	i	?	23µM	i
CC1(C)Cc2c(c(-c3ccco3)nc3sc4c(NCCO)ncnc4c23)CO1	i	i	23.1µM	9.2µM	i
O=c1[nH]c(/C=C/c2ccccc2[N+](=O)[O-])nc2ccccc12	i	i	i	i	i
Cc1noc(C)c1COc1ccc(C(=O)N2CCN(S(=O)(=O)c3ccccc3)CC2)cc1	i	i	?	?	i
Cn1cc(Br)c(NC(=O)/C=C/C(=O)O)n1	i	i	i	i	i
CC(C)(C)[C@H]1CCC(=O)N([C@H](CSc2ccccc2)Cc2ccccc2)CC1	i	i	23µM	?	i
CN(C)CC/C=C1\c2ccccc2Sc2cc(F)c(Cl)cc21	11.6µM	25.9µM	16.4µM	16.4µM	-93.0
CCc1nc2ccc(C(=O)NCc3ccccc3OC)cn2c1N(C)Cc1ccc(N(C)C)cc1	i	i	21µM	21µM	i
Cc1cc(-n2c(C)nc3ccccc3c2=O)ccc1NC(=O)c1ccc(C)c([N+](=O)[O-])c1	nt	nt	7.31µM	5.17µM	nt
CCCC(C)C(=O)Nc1nnc(C)s1 (stereo not given)	i	i	i	i	i
SMILES	HT1080 IDH1KD tx	HT1080-NT tox	DT40 TDP1 CPT	TDP1 cell noCPT	IL-1B inflam inh
COc1cc(NC(=O)Cn2cc(C(=O)c3ccc(F)cc3)c(=O)c3ccc(C)nc32)cc(OC)c1	nt	nt	?	i	nt
O=C(NC(=S)Nc1ccc2c(c1)OCCO2)c1cccc(Br)c1	i	i	15µM	?	i
CCCCCc1ccc(OCCCC[n+]2ccccc2)c(CCCCC)c1	8.2µM	23µM	2.6µM	2.6µM	-93
O=S1(=O)CC(O)C(O)CS1 (stereo not given)	?	i	23µM	?	i
CCN1C(=O)N(CC)C2C1N(CO)C(=O)N2CO (stereo not given)	i	i	i	i	i
CCCCCn1c(=O)[nH]c2cc(C(=O)NCc3ccccc3)ccc2c1=O	nt	nt	i	i	nt
Cc1cc2cc(CN(Cc3ccc4c(c3)OCO4)Cc3nnnn3C3CCCC3)c(=O)[nH]c2cc1C	i	i	16.4µM	13µM	i
CCN(C(=O)c1cccnc1SC)C12CC3CC(CC(C3)C1)C2	?	i	?	20.6µM	i
Cc1nc(NC(=O)c2ccccc2)sc1-c1csc(NCc2ccco2)n1	?	?	23µM	23µM	i
C=CCNC(=S)NNC(=O)CCC(O)CCCCC (stereo not given)	i	i	15µM	18µM	i
COC(=O)c1n[nH]nc1-c1ccccc1	i	i	i	i	i
COc1ccc(S(=O)(=O)N(CCc2ccccc2)CC(=O)Nc2cccc(OC)c2)cc1	nt	nt	?	18µM	nt
c1ccc(COc2ccc(-c3cc4nc(NCCN5CCOCC5)ccn4n3)cc2)cc1	18.4µM	?	?	20.6µM	i
CCCCCCN1C2=NCCCN2c2ccccc21	i	i	18µM	16µM	i
CCCC(=O)Nc1nc(C)c(-c2csc(Nc3cc(OC)ccc3OC)n2)s1	i	i	4.6µM	6.5µM	i
CCO[C@@H]1OC(C(=O)N2CCN(C)CC2)=C[C@H](C2CCCCC2)[C@H]1CCCO	i	i	i	i	i
Cc1nc2ccc([N+](=O)[O-])cc2s1	i	i	i	i	i
COC(=O)c1ccccc1NC(=O)c1ccc2c(c1)CCN2S(=O)(=O)c1ccc(Cl)cc1	nt	nt	i	i	nt
O=C(Cc1ccccc1)Nc1cc([N+](=O)[O-])ccc1N1CCOCC1	i	i	i	i	i
Cc1nc(CSc2ccc(Cl)cc2)cc(N2CCOCC2)n1	i	i	i	i	i
O=C1C2CC=CCC2C(=O)N1c1ccc(Cc2ccncc2)cc1 (stereo not given)	i	i	18µM	11µM	?
COc1cccc(-c2cc(C(F)(F)F)nc(-n3cc(C)cn3)n2)c1	i	i	15µM	16µM	?
CCc1nnc(NC(=O)C(C)N2C(=O)C3C4C=CC(C4)C3C2=O)s1 (stereo not given)	i	i	i	i	i
Cc1ccc(NC(=O)c2cccc3c2C(=O)N(C2CCCCC2)C3)cc1	?	?	?	20.6µM	?
CCc1ccccc1NC(=O)CSc1nc2n[nH]c(C)c2c(=N)n1-c1cccc(C)c1	nt	nt	7.31µM	3.66µM	nt
COc1c([N+](=O)[O-])ccc(N)c1N	nt	nt	i	i	nt
O=C(Cc1cccc2ccccc12)NCC(=O)N1CCN(CC(=O)Nc2ccc(F)cc2)CC1	i	i	?	18.4µM	i
CCCN1CCN(C(c2cc3cc(OCC)ccc3[nH]c2=O)c2nnnn2C2CCCCC2)CC1 (stereo not given)	?	?	?	?	i

High-throughput results: PubChem, National Center for Advancing Translational Sciences (NCATS)
